# Assay results as given in PubChem BioAssay (Tox21).
# Results filed as inconclusive are left out. Where a call stands in place of a potency, no number is given. Values without a mark were called inactive. Active and inactive are the calls of the source. Calls come from the whole dose curve; as a rule, active = well fitted cell-killing curve with a large enough effect in the repeat runs; inconclusive = weak or mixed curves, or effect the other way; inactive = flat fitted curve, though single readings scatter.
# Assay: qHTS RealTime-Glo MT Cell Viability Assay in HEK293 cells - 16 hour (AID 1224872); note: top concentration of the series differs between compounds; nearly all actives have a fitted effect of over 50% in size
# Details: RealTime-Glo luminescence; series mostly up to 76.8 µM
# Text: National Center for Advancing Translational Sciences [NCATS]
# NIH Chemical Genomics Center [NCGC]
# U.S. Environmental Protection Agency [EPA]
# National Institutes of Environmental Health Sciences [NIEHS]
# National Toxicology Program [NTP]
# U.S. Food and Drug Administration [FDA]
# Measure of cell viability is critical in the cell-base assay. Analysis of cell viability is necessary for the characterization of cell responses to cytotoxic drugs and environmental stress. A RealTime-Glo MT Cell Viability Assay to monitor cell viability in real time of continues cell culture during 40 hours of compound treatment was used to screen Tox21 10K library compounds in Hek293 cells. The RealTime-Glo MT Cell Viability Assay is a nonlytic, homogeneous, bioluminescent method to measure cell viability in real time using a simple, plate-based method. The assay involves adding NanoLuc luciferase and a cell-permeant prosubstrate to cells in culture. Viable cells reduce the proprietary prosubstrate to generate a substrate for NanoLuc luciferase. This substrate diffuses from cells into the surrounding culture medium, where it is rapidly used by the NanoLuc Enzyme to produce a luminescent signal. The signal correlates with the number of viable cells, making the assay well suited for cytotoxicity studies.
# Tox21 Assay Protocol Summary:
# The mixture of Hek293 cell suspension and reagents were dispensed at 600cells/6 ul/well in 1536-well tissue culture treated black solid bottom plates using a Multidrop dispenser. After the assay plates were incubated at a 37 C/5% CO2 incubator for 5 hours, 23 nL of compounds dissolved in DMSO, positive and negative controls was transferred to the assay plate by a pintool work station. The plates were incubated at 37 C for 40 hours. The luminescence intensity were measured at 0h, 8h, 16h, 24h, 32h and 40h time points using ViewLux plate reader during compound treatment.
SMILES,Potency,"activity change, negative = cytotoxicity"
COc1ccc(N=[N+]([O-])c2ccc(OC)cc2)cc1,inactive,–
O=C(O)CCNC(=O)c1ccc(N=Nc2ccc(O)c(C(=O)O)c2)cc1,inactive,–
COC(=O)C1=C(C)NC(C)=C(C(=O)OCC(C)=O)C1c1ccccc1[N+](=O)[O-] (stereo not given),inactive,–
NC(=O)CCCCC1CCSS1 (stereo not given),inactive,–
CC(C)(C)OC(=O)N1C[C@@H](F)C[C@H]1C(=O)O,inactive,–
CCCCC=O,inactive,–
CCC(C(=O)NC(N)=O)c1ccccc1 (stereo not given),inactive,–
Nc1ncnc2c1ncn2Cc1c(F)cccc1Cl,inactive,–
CCOC(=O)[C@H](CCc1ccccc1)N[C@@H](C)C(=O)N1CCC[C@H]1C(=O)O,inactive,–
CCN1CCCC1CNC(=O)c1cc(S(N)(=O)=O)ccc1OC (stereo not given),inactive,–
CC(C)CCCC(C)CCCC(C)CCCCC(C)CCCC(C)CCCC(C)C (stereo not given),inactive,–
CNC(=O)c1c(I)c(NC(=O)CCCCC(=O)Nc2c(I)c(C(=O)O)c(I)c(C(=O)NC)c2I)c(I)c(C(=O)O)c1I,inactive,–
C(=C(c1ccccc1)c1ccccc1)c1ccccc1,inactive,–
Cc1ccc(Nc2ccc(O)c3c2C(=O)c2ccccc2C3=O)cc1,inactive,–
Cc1nccn1CC1CCc2c(c3ccccc3n2C)C1=O (stereo not given),inactive,–
CO,inactive,–
O=C(O)/C=C/c1ccc(Cn2ccnc2)cc1,inactive,–
CCCCCCCCCCCCCCCCCCOCC(O)CO (stereo not given),inactive,–
OCC(CO)(CO)COCC(CO)(CO)CO,inactive,–
C[C@H]1O[C@@H](n2cc(F)c(=O)[nH]c2=O)[C@H](O)[C@@H]1O,inactive,–

SMILES,Potency,"activity change, negative = cytotoxicity"
O=C(O)Cc1cc(I)c(Oc2cc(I)c(O)c(I)c2)c(I)c1,inactive,–
CC(=O)CCc1ccc(O)cc1,inactive,–
CN(C)N=Nc1ccccc1,inactive,–
Nc1cc(N)cc(C(=O)O)c1,inactive,–
CC(CCO)CCCC(C)(C)O (stereo not given),inactive,–
CCCCCCCCCCCl,inactive,–
O=C(O)c1ccccc1S,inactive,–
O=C1OC(=O)c2cc([N+](=O)[O-])ccc21,inactive,–
CC(C)c1cccc(C(C)C)c1N,inactive,–
Nc1nc2c(ncn2CCC(CO)CO)c(=O)[nH]1,inactive,–
CC(=O)N[C@@H](CCC(N)=O)C(=O)O,inactive,–
COCCOC(=O)CC#N,inactive,–
CC(C)N1C(=O)c2ccccc2C1=O,inactive,–
CCCCCCC(CCCCCCCCCCC(=O)OCC(COC(C)=O)OC(C)=O)OC(C)=O (stereo not given),inactive,–
C=C(C)C(=O)NCCC[N+](C)(C)C,inactive,–
CC(C)=CCC/C(C)=C/C(=O)O,inactive,–
CSc1ccc(C=O)cc1,inactive,–
CCCCCCCCN(C)CCCCCCCC,inactive,–
CCCC(C)CO (stereo not given),inactive,–
NC(=S)Nc1cccc2ccccc12,–,14.8% [at 6.97 µM]
